An excerpt weighted towards active compounds, which were near 2.8% of everything screened.
Platelet DG rel: inhibitors of platelet dense granule secretion, primary screen, cell-based, MLPCN, human platelets. inhibition, %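 (compounds screened at 7.5 µM in platelet-rich plasma)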. human platelet-rich plasma, SFLLRN dense granule ATP release, luminescence. AID 1663, 2009. 300,000 tested, 0.22% active;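 active = mean replicate score, as percent of positive control, at or above 50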
HIF activator: HIF pathway transcriptional activators, primary screen, cell-based, U2OS HRE-luciferase, luminescence; U2OS HRE-luciferase reporter; normalized: DMSO 0%, desferrioxamine 100%; 300,000 tested, 0.32% active; activation, % at 7.5 µM (by protocol);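 active = mean activation of at least 10% of the iron chelator positive control signal, with at least half of replicates also reaching 10%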
PolyA inhibitor: polyadenylation inhibitors in yeast reporter cells, primary screen, luminescence, S. cerevisiae | AID 1875, 2009 | S. cerevisiae SKY197-pL101 polyadenylation reporter, beta-gal luminescence; efflux-impaired pdr1/pdr3 knockout yeast; score 100 = 6 SD above DMSO | activity score, % at 12 µM | 300,000 tested, 0.02% active;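 active = lowest replicate activity score at least 50, where 100 means six control SD above control mean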;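 note: yeast exposed to compound for 9 h at 30 °C; higher score means more reporter readthrough which indicates perturbed polyadenylation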
p-CIP stab down: p/CIP-EGFP fusion destabilizers, primary screen, fluorescence, F442A cells; Q05BA5; 16 h; decrease of EGFP signal, % at 10 µM; 290,000 tested, 0.01% active; AID 1984, 2009;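 active = EGFP signal decrease of at least 30% at 10 µM or well 3 SD below plate mean, unless failing retest; inactive = the rest, including hits failing retest or dose response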
Target sequence (Q05BA5 1-1403): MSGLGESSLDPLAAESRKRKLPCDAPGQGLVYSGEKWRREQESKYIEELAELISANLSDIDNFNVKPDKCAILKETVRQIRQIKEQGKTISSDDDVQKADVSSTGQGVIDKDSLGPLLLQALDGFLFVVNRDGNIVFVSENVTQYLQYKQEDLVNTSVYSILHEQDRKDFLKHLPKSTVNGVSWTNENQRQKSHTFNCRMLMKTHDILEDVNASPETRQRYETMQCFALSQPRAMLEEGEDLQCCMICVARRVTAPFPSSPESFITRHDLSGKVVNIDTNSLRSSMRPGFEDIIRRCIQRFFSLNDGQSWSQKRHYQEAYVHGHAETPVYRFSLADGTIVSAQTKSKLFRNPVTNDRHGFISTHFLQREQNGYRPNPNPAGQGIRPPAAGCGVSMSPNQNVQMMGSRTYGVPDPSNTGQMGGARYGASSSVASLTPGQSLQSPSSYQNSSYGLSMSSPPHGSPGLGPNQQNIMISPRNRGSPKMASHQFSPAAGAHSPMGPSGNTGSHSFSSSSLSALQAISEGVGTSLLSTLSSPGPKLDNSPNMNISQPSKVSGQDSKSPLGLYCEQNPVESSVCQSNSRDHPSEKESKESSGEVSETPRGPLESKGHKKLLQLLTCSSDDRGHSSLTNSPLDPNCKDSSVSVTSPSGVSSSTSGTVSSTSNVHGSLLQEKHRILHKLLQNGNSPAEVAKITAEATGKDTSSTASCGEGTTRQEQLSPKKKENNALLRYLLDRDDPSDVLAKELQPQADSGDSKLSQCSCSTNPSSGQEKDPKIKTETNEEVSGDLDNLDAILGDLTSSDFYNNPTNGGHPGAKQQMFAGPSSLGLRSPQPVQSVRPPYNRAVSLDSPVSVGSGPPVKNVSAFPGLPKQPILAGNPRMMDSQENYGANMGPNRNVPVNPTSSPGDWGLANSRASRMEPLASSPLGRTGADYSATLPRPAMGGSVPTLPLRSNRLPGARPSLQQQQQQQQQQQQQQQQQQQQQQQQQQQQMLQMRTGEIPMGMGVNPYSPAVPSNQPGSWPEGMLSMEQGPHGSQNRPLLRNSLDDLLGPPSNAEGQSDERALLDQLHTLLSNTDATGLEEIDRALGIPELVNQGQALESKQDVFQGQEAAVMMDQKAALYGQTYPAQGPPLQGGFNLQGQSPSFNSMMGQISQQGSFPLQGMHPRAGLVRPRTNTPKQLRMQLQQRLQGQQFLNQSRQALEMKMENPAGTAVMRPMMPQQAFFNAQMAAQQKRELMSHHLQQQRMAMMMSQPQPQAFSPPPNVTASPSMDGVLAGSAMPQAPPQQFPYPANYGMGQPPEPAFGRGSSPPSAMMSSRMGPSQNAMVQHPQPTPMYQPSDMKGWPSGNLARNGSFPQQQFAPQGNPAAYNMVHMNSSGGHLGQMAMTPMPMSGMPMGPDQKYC
AHR act: AHR activators, primary screen, cell-based, luminescence, luciferase reporter, human | activation, % at 5 µM | 320,000 tested, 2.5% active | Aryl hydrocarbon receptor (Homo sapiens), P35869 | AHR-responsive luciferase reporter cells; in the data active = activation above about 47%;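 note: 0% = vehicle wells and 100% = reference agonist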
* = called active by the depositor.

CC(=O)N(CN1C(=O)c2ccccc2C1=O)c1ccc2c(c1)oc1ccccc12 was read as Platelet DG rel 11, HIF activator -1, PolyA inhibitor -24, p-CIP stab down 4 and AHR act 2.
`O=C(N=Nc1c(O)[nH]c2ccc(F)cc12)C1COc2ccccc2O1` (centres undefined) gave Platelet DG rel 4, HIF activator 0, PolyA inhibitor 1, p-CIP stab down -11 and AHR act 25.
COc1ccc(NC(=O)c2oc3ccccc3c2NC(=O)C(C)(C)C)cc1 was read as Platelet DG rel 4, HIF activator 0, PolyA inhibitor 8, p-CIP stab down -5 and AHR act -4.
Screening Clc1ccc(-c2cnn3c(-c4ccncc4)ccnc23)cc1 returned Platelet DG rel -2, HIF activator 2, PolyA inhibitor -19, p-CIP stab down 2 and AHR act 72*.
`Cc1ccc2[nH]c(C(=O)N/N=C/c3ccccc3C(=O)O)c(-c3ccccc3)c2c1` gave Platelet DG rel -1, HIF activator -25, PolyA inhibitor 7, p-CIP stab down -12 and AHR act 10.
CCC(=O)NC(c1cc(Cl)c2cccnc2c1O)C(C)C (centres undefined) was read as AHR act 8.
COc1cccc(Nc2nnc(SCc3nc4ccccc4s3)s2)c1 was read as Platelet DG rel -6, HIF activator 3, PolyA inhibitor -8, p-CIP stab down -3 and AHR act 67*.
`COc1ccccc1CCC(=O)OCC(=O)Nc1ccc2[nH]c(=O)[nH]c2c1` gave Platelet DG rel 4, HIF activator 2, PolyA inhibitor 15 and AHR act 2.
Screening CCc1nc2sc3c(O)cc(=O)[nH]c3c2cc1C returned Platelet DG rel -6, HIF activator 0, PolyA inhibitor -12, p-CIP stab down -6 and AHR act 1.
For c1ccc2c(c1)oc1c(NCCCN3CCOCC3)ncnc12 the results were Platelet DG rel -1, HIF activator 1, PolyA inhibitor 9, p-CIP stab down 2 and AHR act 6.
Screening O=C(O)c1ccc(N/N=C/c2ccc3nccnc3c2)cc1 returned Platelet DG rel 56*, HIF activator -2, PolyA inhibitor -1, p-CIP stab down -12 and AHR act -10.
Screening Cc1csc2ncc(C(=O)NCc3ccccn3)c(=O)n12 returned Platelet DG rel -27, HIF activator 0, PolyA inhibitor 16, p-CIP stab down -10 and AHR act 47*.
`COc1ccc(/C=N/NC(=O)c2ccc(COc3ccccc3Cl)o2)c(OC)c1C` gave Platelet DG rel -8, HIF activator -2, PolyA inhibitor -8, p-CIP stab down 5 and AHR act 19.
Screening COc1cccc(N=Nc2c(N)[nH]n3c(=O)c4c(nc23)CCCC4)c1 returned Platelet DG rel 1, HIF activator 0, PolyA inhibitor -18, p-CIP stab down -10 and AHR act 30.
For COc1ccc(CC(=O)Nc2ccc(S(=O)(=O)N3CCC(C)CC3)cc2)c(OC)c1 the results were AHR act 0.
For COCC(C)n1c(SCc2ccc(OC)c(F)c2)nc2ccccc2c1=O (centres undefined) the results were Platelet DG rel -32, HIF activator -1, PolyA inhibitor 2 and p-CIP stab down 16.
For C(=N\Nc1nc2ccccc2[nH]1)/c1ccccn1 the results were Platelet DG rel 62*, HIF activator 4, PolyA inhibitor -1 and p-CIP stab down 5.
Screening CC1CC(C)CN(S(=O)(=O)c2ccc3c(c2)oc(=O)n3CC(=O)NCCCOC(C)C)C1 (centres undefined) returned Platelet DG rel -4, HIF activator 31*, PolyA inhibitor 0, p-CIP stab down -2 and AHR act 1.
Screening CC(OC(=O)C1CC1)C(=O)Nc1ncc(Cl)cc1Cl (centres undefined) returned AHR act -1.
For Cc1cc(NC(c2ccc(Cl)cc2)c2ccc3cccnc3c2O)no1 (centres undefined) the results were Platelet DG rel -8, HIF activator 169*, PolyA inhibitor 18, p-CIP stab down -12 and AHR act 12.
O=C(O)CSc1cc(NS(=O)(=O)c2ccc(Cl)cc2)c2ccccc2c1O was read as Platelet DG rel 11, HIF activator 0, PolyA inhibitor -8, p-CIP stab down -7 and AHR act 50*.
Screening Cc1oc2ccc(OCC(N)=O)cc2c1C(=O)OC(C)C returned Platelet DG rel -3, HIF activator 0, PolyA inhibitor -9, p-CIP stab down 8 and AHR act 59*.
`Cc1nn(-c2ccccc2)c2nc(-c3ccncc3)cc(C(=O)NCc3ccco3)c12` gave Platelet DG rel 1, HIF activator 0, PolyA inhibitor 19, p-CIP stab down -6 and AHR act 65*.
`O=[N+]([O-])c1ccc(CSc2nc3ncc(Br)cc3[nH]2)cc1` gave Platelet DG rel -11, HIF activator 0, PolyA inhibitor 6, p-CIP stab down -10 and AHR act 9.
`CC(C)C(=O)NC(c1ccc(Cl)cc1Cl)c1ccc2cccnc2c1O` (centres undefined) gave Platelet DG rel -3, HIF activator 80*, PolyA inhibitor -15, p-CIP stab down 4 and AHR act -3.
Screening COc1ccc(N2CCN(C(=O)c3ccc(-c4nc5ccccc5s4)o3)CC2)cc1 returned AHR act 69*.
`Oc1ccc(CCNc2c3ccccc3nc3ccccc23)cc1O` gave Platelet DG rel -3, HIF activator 18*, PolyA inhibitor 2, p-CIP stab down 3 and AHR act 6.
For COc1ccc(C=O)cc1CSc1ncccc1C(=O)O the results were Platelet DG rel 3, HIF activator 0, PolyA inhibitor 12, p-CIP stab down -12 and AHR act 6.
`COCC(=O)Nc1nc(-c2ccccc2)ns1` gave Platelet DG rel 0, HIF activator 1, PolyA inhibitor -1, p-CIP stab down -3 and AHR act 47*.
`Cc1ccc(-c2nc3cc(Cl)ccc3o2)cc1` gave Platelet DG rel -2, HIF activator 2, PolyA inhibitor -5, p-CIP stab down -3 and AHR act 15.
For N#C/C(=C\c1cc([N+](=O)[O-])c(N2CCCCC2)cc1N1CCCCC1)c1nn(-c2ccccc2)c(N)c1C#N the results were PolyA inhibitor -10, p-CIP stab down -18 and AHR act 9.
CCOC(=O)c1ccc(-c2c(-c3ccccc3OC)sc3cc4c(cc23)OCO4)cc1F was read as AHR act 48*.
